# Assay outcomes from PubChem.
# An excerpt weighted towards active compounds, which were near 7.9% of everything screened.
# MARV entry inh: qHTS for inhibitors of binding or entry into cells for Marburg Virus. Marburg virus pseudotyped entry inhibition, cell reporter. Potency, µM (top dose mostly 37.8 µM), for the others: at the highest dose activity change, negative = inhibition, actives largely listed as inhibitors. 300,000 tested, 1.8% active. AID 540276, 2011; calls by dose curve; tested in HEK293 cells; also: potency is read from the fitted curve at half-maximal effect
# HCMV antiviral: qHTS Assay for inhibitors of the human cytomegalovirus (HCMV); HFF cells, HCMV-luciferase reporter, 72 h; stronger effect = lower value; AID 1259415, 2018; 410,000 tested, 4.5% active; activity change, negative = inhibition, % at 57.5 µM; in the data active = activity change below about -60%; inconclusive = no clear call, values can overlap the other calls; inactive = above about -39%
#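 HFF cells seeded 16 h at 37C, treated with compounds, infected with luciferase-reporter HCMV at MOI 1 PFU/cell; luciferase read at 72 h post infection, normalized to buffer-only and Salinomycin controls.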
# Lassa entry inh: qHTS for Inhibitors of binding or entry into cells for Lassa Virus | Lassa virus pseudotype entry inhibition, cell reporter | Potency, µM (series often up to 37.9 µM), for inactives: top-dose activity change, negative = inhibition, usual class: inhibitors | 300,000 tested, 1.2% active; calls by dose curve; tested in HEK293 cells; also: potency is read from the fitted curve at half-maximal effect; nearly all actives have a fitted effect of over 50% in size
# FMDV antiviral: High Throughput Screening for Foot and Mouth Disease Virus Antivirals | FMDV antiviral cell-based qHTS | Potency, µM (top dose mostly 57.9 µM), inactives show top-dose activity change, negative = inhibition, hits mostly inhibitors | 410,000 tested, 1.2% active | AID 1159524, 2015; calls by dose curve; tested in HEK293T cells; also: read-out not given here; potency is read from the fitted curve at half-maximal effect; nearly all actives have a fitted effect of over 45% in size
# HCV inhibitor: qHTS Assay for Inhibitors of Hepatitis C Virus (HCV) | 340,000 tested, 3.4% active | Potency, µM (highest dose often 41.8 µM), for the others: top-dose activity change, negative = inhibition, hits mostly inhibitors | AID 651820, 2012 | Huh7.5.1 HCVcc-Cre infection, luciferase reporter, 44 h; active = well fitted inhibition curve with a large enough effect; inconclusive = small, poorly fitted or top-dose-only effect, or another doubt; inactive = no such curve, though single readings can be large or run the other way; also: potency is read from the fitted curve at half-maximal effect
#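 1,000 cells/well; 4 h culture; + compound; + HCVcc-Cre (~0.5 moi); 44 h; luciferase substrate, RT 15 min; read 15 sec.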
# The depositor's hits bear a star; ? = inconclusive; / = no result shown; ! = not confirmed by another sample; [ ] = remark or other dose. % is scaled to controls: 0 for no effect and ±100 for the full control effect.
SMILES,MARV entry inh,HCMV antiviral,Lassa entry inh,FMDV antiviral,HCV inhibitor
Cc1c(C(=O)OCC2CCCCC2)[nH]c2c1C(=O)CC(c1ccccc1Cl)C2 (stereo not drawn),-12%[46.1 µM],-10,-18%[46.1 µM],-5%,/
COCCC(=O)N1CCc2ccc(NC(=O)c3ccc(C(F)(F)F)cc3)cc2C1,/,-65*,/,?,10µM*
CCOc1ccc(C(=O)c2cn(CC(=O)Nc3ccc(F)cc3)c3cc4c(cc3c2=O)OCCO4)cc1,-5%[46.1 µM],-1,-1%[46.1 µM],-6%,/
Cc1ccc(C(=O)O/N=C/c2c(N3CCOCC3)n(C)c3ccccc23)cc1,?,-100*,?,-5%,6.3µM*
Cc1cc(C)c(C(N)=O)c(SCC(=O)c2cc(C)n(-c3cc(C)on3)c2C)n1,/,?,/,?,2.2µM*
COc1ccc(/C=C2\COc3ccccc3C2=O)cc1OC,?,?,?,-23%,-27%
Cc1ccc(C)n1-c1nnc(N2CCCC(C(=O)Nc3ccccc3Br)C2)s1 (stereo not drawn),-6%[46.1 µM],19,-5%[46.1 µM],0%,/
CC(=O)OC(C)(C)/C=C/C(=O)C(C)(O)C1[C@H](O)C[C@@]2(C)C3CC=C4C(CC[C@@H](O)C4(C)C)[C@]3(CO)C(=O)C[C@]12C (stereo partly drawn),0.25µM*,-101*,?,18µM*,?
COc1ccc(/C=C/C(=O)Nc2ccc(Cl)c(Cl)c2)cc1OC,/,-81*,-16%[46.1 µM],?,/
CC1CCN(c2nc3ccc(C(=O)NCc4ccccc4Cl)cc3s2)CC1,?,18,?,-3%,/
COCCNS(=O)(=O)c1ccc(C2CNC(=O)C2)cc1 (stereo not drawn),-8%,-7,/,-15%,8%
CCOC(=O)CSc1nc(-c2ccc(C)cc2C)cc(-c2ccccc2)c1C#N,/,?,-13%[46.1 µM],4%,/
Cc1sc2nc(CN3CCCC3)nc(N3CCN(S(=O)(=O)c4cccs4)CC3)c2c1C,15µM*!,-15,-7%,-7%,-17%
Cc1ccccc1COC(=O)c1cc([N+](=O)[O-])ccc1N1CCOCC1,/,23,/,-6%,13µM*
O=[N+]([O-])c1ccc(-c2ccc(/C=N/Nc3nc(N4CCCCC4)nc(N4CCCCC4)n3)o2)cc1,29%[46.1 µM],?,9%,-9%,-15%
COC(=O)[C@]12C[C@@H]3CCN(C(=O)N[C@@H]1c1ccccc1)[C@@]32C,76%[14.2 µM],/,?,/,/
Cn1c(=O)c2c(nc(Br)n2Cc2ccc3ccccc3c2)n(C)c1=O,-19%,-14,-18%,14µM*,?
COc1ccc(N(C(C)C(=O)N2CCC(Cc3ccccc3)CC2)S(C)(=O)=O)cc1 (stereo not drawn),?,-74*,?,11µM*,8.9µM*
O=c1ccc2ccccc2c2ccccc12,/,-99*,/,13µM*,/
COc1ccc(NC(=O)c2cc3c([nH]c2=O)CC(c2ccccc2)CC3=O)cc1 (stereo not drawn),/,40,22%[46.1 µM],7%,/
CC(=O)c1ccc(OC(=O)C2c3ccccc3Oc3ccccc32)cc1,?,1,20%,-16%,15%
CC(C)C[C@@H](CN1CCCC1CN1C(=S)NC[C@@H]1Cc1ccc(O)cc1)N1C[C@H](Cc2ccccc2)N(CC2CCCCC2)C1=S (stereo partly drawn),/,-71*,/,?,22µM*
CCOc1ccccc1NC(=O)CSc1nc2cc(OC)c(OC)cc2c2nc(CCn3c(C)nc4ccccc43)nn12,10%[46.1 µM],-93*,17%[46.1 µM],-12%,/
O=C1/C(=C/c2cccnc2)Oc2cc(OS(=O)(=O)c3ccccc3)ccc21,?,/,-14%,?,?
CN(C)CCSc1nc(O)c(-c2ccccc2)c(=O)n1-c1ccccc1,1%,-2,1%,-10%,13%
SMILES,MARV entry inh,HCMV antiviral,Lassa entry inh,FMDV antiviral,HCV inhibitor
CCN1C(=NCC(C)C)N[C@H](c2ccccc2)[C@H](C(=O)OC)[C@H]1C,8%[14.2 µM],/,-14%[14.3 µM],/,/
CCN(CC)C1CCN(C(=O)c2cnn(-c3nccc(-c4ccccc4OC)n3)c2-c2ccco2)C1 (stereo not drawn),/,/,/,6%,/
O=C(c1cc(-c2ccc(Br)cc2)on1)N1CCOCC1,?,-4,2.5µM*,21%,-19%
CCOC(=O)[C@]12Cc3cc(C)ccc3[C@H]1N(C1CCCCC1)C(=O)c1cc(OC)ccc12,/,-104*,/,3.5µM*,/
CN(C)c1ccc(-c2[nH][nH]c(=O)c2NC(=O)c2ccccn2)cc1,/,-61*,/,1%,/
Cc1noc(/C=C/c2ccco2)c1S(=O)(=O)N1CCC(C(=O)Nc2ccc(F)c(Cl)c2)CC1,0%[46.1 µM],-84*,-12%[46.1 µM],?,/
CCn1cc(C(=O)NCCc2ccc(Cl)cc2)c(=O)c2cc(S(=O)(=O)N3CCc4ccccc4C3)ccc21,1%[46.1 µM],18,-4%[46.1 µM],-12%,/
CC(=O)Nc1ccc(Nc2cc(C)nc3c(-c4ccccc4)c(C)nn23)cc1,?,-33,-10%,-30%,?
Cc1ccc(S(=O)(=O)c2c(C)nn(C(C)(C)C)c2OC(=O)c2cccs2)cc1,?,-25,13µM*,?,?
COc1ccccc1N(C(=O)CCl)c1cn(C(C)=O)c2ccccc12,/,-97*,/,18µM*,?
COc1cccc(CNc2ncnc3cc(Cl)ccc23)c1,?,?,6%,?,11µM*
CCN(CC)C(=O)CSc1nc2ccc(NC(=O)CSc3nnc(COc4ccccc4C)n3C)cc2s1,-22%,-20,?,22µM*,10µM*
Cc1ccc(NC(=O)CSc2nc3c(oc4ccccc43)c(=O)n2-c2ccc(F)cc2)c(C)c1,-29%[46.1 µM],6,/,0%,/
O=C(Nc1cccc(C(=O)O)c1)Nc1ccccc1Cl,8.9µM*,-10,4µM*,10µM*,6%
O=C(OCc1cn([C@H]2CN(CC3CCCCC3)[C@@H](c3ccc(Cl)cc3)C[C@H]2O)nn1)c1ccccc1,14µM*,/,/,/,/
COc1cc(N=Nc2cccc(S(N)(=O)=O)c2)c2ccccc2c1N,9%[46.1 µM],-66*,-4%[46.1 µM],?,?
CN(C)c1nc(OCCOC(=O)c2ccccc2)nc(N(C)C)n1,0%,-19,-9%,-1%,25µM*
CC(=O)Nc1ccc(NC(=O)c2oc3ccc4c(c3c2C)C(=O)CC(C)(C)O4)cc1,/,24,-13%[46.1 µM],21%,/
COc1ccc(-c2cn3c(n2)sc2cc(C(=O)NCc4ccccc4)ccc23)cc1,/,/,-14%[46.1 µM],-14%,/
C=CCSC(=S)NC1CCS(=O)(=O)C1 (stereo not drawn),?,?,-32%,13µM*,5%
CC1=NN(c2cccc(C(=O)O)c2)C(=O)/C1=C\C=C\c1ccco1,?,-36,-4%,-20%,10%
Cc1ccc(-c2c[n+](CC(=O)c3ccc(Br)cc3)c3n2CCCCC3)cc1,10µM*,-88*,?,?,-8%
Cc1ccc2nc(/C(C#N)=C/c3ccc(-c4ccc(F)cc4F)o3)[nH]c2c1,/,-22,-14%[46.1 µM],-22%,/
Cc1cccc(NC(=O)CSc2cccc3cccnc23)c1,/,-16,/,13%,7%
CCCNS(=O)(=O)c1ccc(OCC(=O)N2CCN(Cc3ccc4c(c3)OCO4)CC2)cc1,2%,?,?,-25%,?
